CFTR F508del cor – correctors of CFTR F508del function in bronchial epithelial cells | 0.36% of 350,000 active | AID 720511 | activity (quench increase), % at 7.58 µM | CFBE cells, YFP halide quenching; stimulated with forskolin plus potentiator P3; % fluorescence drop versus neutral controls;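 active = mean added fluorescence quench of at least 8% versus neutral control, with both replicates also reaching 8%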;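 note: cells transiently co-express mutant CFTR-F508del with the halide-sensitive YFP; corrector assay measuring rescue of mutant channel to the surface after 24 h compound exposure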
PglD inh – PglD (C. jejuni) enzyme inhibition. purified PglD enzyme, DTNB colorimetric CoA detection. inhibition, % at 12.5 µM. 0.098% of 360,000 active. AID 602405; in the data active = inhibition above about 16%, passing the limit was not always enough
CASP6 VEID inh – blocks human caspase-6 cleavage activity; purified caspase-6, Z-VEID-R110 cleavage fluorescence; inhibition, % at 12.5 µM; 0.53% of 350,000 active; AID 686996;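 active = mean inhibition across replicates at least about 35%, with every replicate also reaching that limit, limit read from the data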;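 note: 0% = median of neutral control wells and 100% = no fluorescence left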
Target sequence (P55212 24-179 limits assumed): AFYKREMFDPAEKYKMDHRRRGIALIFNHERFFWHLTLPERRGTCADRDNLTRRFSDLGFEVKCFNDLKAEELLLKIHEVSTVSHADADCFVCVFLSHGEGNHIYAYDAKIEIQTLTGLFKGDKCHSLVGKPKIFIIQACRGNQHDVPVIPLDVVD
Target sequence (P55212 194-293 limits assumed): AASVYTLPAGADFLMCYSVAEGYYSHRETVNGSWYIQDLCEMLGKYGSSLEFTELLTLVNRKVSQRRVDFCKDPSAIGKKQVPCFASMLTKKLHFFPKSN
Env fusion inh – HIV envelope-mediated fusion inhibition | HeLa-JRFL Env/CEM21 cell fusion, luciferase | inhibition, % at 12.3 µM | 1.1% of 360,000 active;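 active = mean replicate inhibition score of at least 50 and every replicate individually at or above 50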;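 note: 0% = plate neutral controls and 100% = maraviroc near 300 nM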
NSD2 HMT inh – inhibitors of human histone methyltransferase NSD2. O96028. NSD2 peptide methylation, AlphaScreen, 120 min. inhibition, % at 12.5 µM. 0.54% of 310,000 active; in the data active = inhibition above about 50%
ALR H2O2 inh – human ALR oxidase inhibition via reduced H2O2. P55789. inhibition, % (test concentration not listed). AID 485317. 3.8% of 290,000 active. purified ALR, DTT oxidation, H2O2 HRP-luminol luminescence;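 active = mean replicate inhibition above about 79%, with every replicate also reaching it, limit read from the data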
Target sequence (P55789 whole entry, looked up): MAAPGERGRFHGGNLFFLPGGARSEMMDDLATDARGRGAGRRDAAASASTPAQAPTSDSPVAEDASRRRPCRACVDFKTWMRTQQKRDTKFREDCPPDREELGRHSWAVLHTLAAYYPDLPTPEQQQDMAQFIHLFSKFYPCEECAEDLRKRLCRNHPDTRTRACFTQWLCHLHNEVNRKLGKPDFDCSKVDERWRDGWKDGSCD
* = called active by the depositor; . = not tested or not shown; [ ] = dose if it differs, or a comment. Compounds with a hit are over-represented: about 4.1% of the library has one in this group of screens.

SMILES | CFTR F508del cor | PglD inh | CASP6 VEID inh | Env fusion inh | NSD2 HMT inh | ALR H2O2 inh
CCOC(=O)c1ccc(S(=O)(=O)NCCN(CC)CC)cc1 | 1 | . | -9 | 10 | 2 | -7
Cc1ccc(C2NC(=O)c3c(sc(C)c3C)N2)c(O)c1 (stereo unspecified) | . | . | . | -96 | . | 92*
COc1ccc(CNC(=O)Cc2nn(C)c(=O)c3ccccc23)cc1 | . | . | . | . | -2 | -21
CN(C)CC(=O)Nc1ccc2c(c1)[C@@H]1C[C@@H](CC(=O)NC3CCCCC3)O[C@@H](CO)[C@@H]1O2 | 0 | -1 | -1 | 0[16.7 µM] | . | .
CNc1nc(N)c(C(=O)C(C)(C)C)s1 | . | . | -2 | -41 | 2 | 99*
CCN(C(=O)CN1CCN(c2cccc(Cl)c2)CC1)c1c(N)n(Cc2ccccc2)c(=O)[nH]c1=O | 1 | -3 | 0 | -1 | -1 | 92*
NC(CCc1ccccc1)c1csc(NC(=O)Nc2cccc(C(F)(F)F)c2)n1 (stereo unspecified) | 1 | -5 | -7 | 55* | -3 | .
O=C1NC(=O)/C(=C/c2cc3c(cc2Br)OCO3)S1 | 3 | -1 | 8 | 12 | 2 | 96*
Nc1nc(SCC(=O)Nc2cc(S(=O)(=O)N3CCOCC3)ccc2Cl)n[nH]1 | 0 | 7 | -1 | 21 | -3 | -21
C[C@@H]1CN([C@@H](C)CO)C(=O)Cc2cc(NC(=O)Nc3ccc(C(F)(F)F)cc3)ccc2O[C@H]1CN(C)C(=O)Nc1ccccc1 | 9.3* | 0 | 2 | 5[16.7 µM] | . | .
COc1ccc(-c2nn(C)c(=O)c3ccccc23)cc1NC(=O)Cn1nc(C)c2ccccc2c1=O | . | -2 | 2 | 76* | . | 3
CCC(=O)N1[C@@H](CO)[C@@H](c2ccc(-c3ccccc3C)cc2)C12CN(C(C)=O)C2 | 0 | . | 1 | . | . | .
CO[C@@H]1CN(C)C(=O)c2cc(NS(C)(=O)=O)ccc2OC[C@H](C)N(Cc2cocn2)C[C@H]1C | 0 | . | 2 | . | . | .
CCOC(=O)C1CCN(Cc2ccc(N(C)C)cc2)CC1 | . | -6 | . | 4 | 1 | 99*
COc1cc(/C=N/NC(=O)c2cccnc2)cc(Br)c1O | -7 | 1 | 2 | 11 | 2 | 81*
CCCCOP(=O)(c1ccc(N(C)C)cc1)C(O)c1ccc(N(C)C)cc1 (stereo unspecified) | 0 | 9 | 5 | 14 | 4 | 92*
C[C@@H]1CCCCO[C@H](CN(C)Cc2ccc(C(F)(F)F)cc2)[C@@H](C)CN([C@@H](C)CO)C(=O)c2cc(NS(=O)(=O)c3ccc(Cl)cc3)ccc2O1 | 3 | 0 | -2 | 21[16.7 µM] | . | .
CCc1nc(SCC(=O)Nc2ccc(N(CC)CC)cc2)n[nH]1 | 3 | 2 | -2 | . | -4 | .
COCC(=O)N(C)C[C@@H]1Oc2cc(C#CC3CCCC3)ccc2S(=O)(=O)N([C@H](C)CO)C[C@H]1C | 1 | . | . | 14[16.7 µM] | . | .
Clc1ccc(OCCOCCNCc2ccccc2)cc1Cl | -2 | 4 | -5 | 55* | -6 | -4
O=C(Cc1ccc(S(=O)(=O)N2CCCCC2)s1)Nc1ccc(F)c(F)c1 | 1 | . | 1 | . | -1 | -5
CN(C)C(=O)C[C@@H]1CC[C@@H]2[C@H](COc3ccc(NC(=O)C4CCC4)cc3C(=O)N2C)O1 | 5 | . | 2 | . | . | .
COc1cc(NC(=O)c2ccc3c(SCC(=O)O)c4c(nc3c2)CCC4)cc(OC)c1OC | -3 | 2 | 9 | -15 | 5 | -5
COc1cccc(N2CCN(c3nc(C)cc(C)c3C#N)CC2)c1 | 2 | -6 | 2 | -8 | 4 | 86*
C[C@@H]1CN([C@@H](C)CO)S(=O)(=O)c2ccc(-c3cccc(C#N)c3)cc2O[C@H]1CN(C)Cc1ccccn1 | -2 | 0 | 0 | 17[16.7 µM] | . | .
SMILES | CFTR F508del cor | PglD inh | CASP6 VEID inh | Env fusion inh | NSD2 HMT inh | ALR H2O2 inh
O=C(c1ccc(Cl)s1)N1CCN(c2ncccn2)CC1 | 0 | 8 | -3 | -15 | -2 | -1
COc1ccc(-c2csc3ncnc(N4CCN(S(=O)(=O)c5ccc(C)cc5)CC4)c23)cc1 | -1 | . | -8 | 63* | 1 | -2
CN1CCN(C(=O)C[C@@H]2CC[C@@H]3[C@@H](COc4ccc(NC(=O)C5CCCCC5)cc4C(=O)N3C)O2)CC1 | 1 | 2 | 0 | -4[16.7 µM] | . | .
N#C/C(=C/c1ccc(O)c(O)c1)C(=O)NCc1ccc(Cl)cc1 | -1 | -3 | 35* | -43 | 78* | 22
COc1ccc(C2=Nn3c(nnc3-c3ccccc3F)SC2)cc1OC1CCOC1 (stereo unspecified) | 11* | 7 | -2 | -40 | . | 3
S=c1[nH]nc(CN2CCCCC2)n1-c1ccc(Cl)cc1 | -1 | . | -3 | 0 | -2 | 19
C[C@@H]1CN([C@H](C)CO)C(=O)Cc2cc(NS(=O)(=O)c3ccccc3)ccc2O[C@H]1CN(C)C(=O)Nc1ccc2c(c1)OCO2 | -3 | . | . | -8[16.7 µM] | . | .
COC(=O)c1ccc(NC(=O)CSC2=NC(=O)C(c3ccccc3)C(=O)N2)cc1 (stereo unspecified) | . | 4 | . | 21 | 3 | 99*
Cc1ccc(C(=O)C[n+]2cc(-c3ccc(C)cc3)n3c2CCCCC3)cc1 | . | 2 | . | 68* | 3 | -2
COc1ccc(-c2nc(CS(=O)(=O)CC(=O)NCc3ccccc3Br)c(C)o2)cc1 | -3 | -6 | -1 | -2 | . | 98*
CCCN(CCC)C(=O)CSc1nc2ccccc2c(=O)n1CC1COc2ccccc2O1 (stereo unspecified) | . | -2 | 0 | 26 | -3 | .
CCCCC(NC(=O)Cc1c(C)c2cc3c(-c4ccccc4)coc3c(C)c2oc1=O)C(=O)O (stereo unspecified) | 1 | 8 | 60* | -6 | 5 | 98*
CCCN(C)C[C@H]1OCCCC[C@H](C)Oc2ccc(NS(C)(=O)=O)cc2C(=O)N([C@H](C)CO)C[C@H]1C | -2 | . | . | -10[16.7 µM] | . | .
CCOC(=O)C1=C(C)NC2=C(C(=O)CC(C)(C)C2)C1c1ccc2c(c1)CCCN2C (stereo unspecified) | . | -5 | . | . | 2 | 99*
C[C@@H]1CN([C@H](C)CO)C(=O)c2cc(NC(=O)Nc3ccc4c(c3)OCO4)ccc2O[C@@H](C)CCCCO[C@H]1CN(C)Cc1ccccc1 | -2 | 0 | -1 | -6[16.7 µM] | . | .
CN(C)C(=O)c1cccc(-c2ccc([C@@H]3[C@@H](CO)N4CCCCN(C(=O)C5CCCC5)C[C@@H]34)cc2)c1 | 0 | 2 | -1 | . | . | .
CNC[C@@H]1Oc2c(NS(=O)(=O)c3c(C)noc3C)cccc2C(=O)N([C@H](C)CO)C[C@H]1C | -2 | . | 3 | . | . | .
O=C(NCC1CCCO1)c1onc(CSc2ccccc2)c1C(=O)O (stereo unspecified) | -2 | 0 | -3 | -10 | . | 1
Cc1cccc(-c2cc(C(=O)Nc3sc(C)c(C)c3C(N)=O)c3ccccc3n2)c1 | . | 2 | . | . | -7 | -4
CCc1c(O)nc(SCc2nc3ccccc3c(=O)[nH]2)[nH]c1=O | 0 | . | -3 | -6 | -4 | 98*
CCOC(=O)N1CCN(C(=O)Cc2ccc(Cl)cc2)CC1 | . | 3 | . | . | 2 | 96*
COc1ccc(/C=C(/C#N)C(=O)Nc2cccnc2)cc1OC | . | -3 | . | 5 | -4 | 1
O=C1CSC(=S)N1/N=C/c1cc(Br)ccc1O | . | . | . | . | . | 98*
Nc1ccc(Sc2ccccc2Cl)nc1 | -1 | . | 43* | 5 | . | 9
O=C(Cc1cccnc1)N1CC(=O)N2[C@H](C1)[C@@H](c1ccc(C#CC3CCCC3)cc1)[C@@H]2CO | 7 | . | 0 | . | . | .

Assay outcomes from PubChem BioAssay.
